Measurements published in PubChem BioAssay (NCI).
Where “and” joins values, the source holds several entries; their conditions need not be identical. Identical values can stand only once. About 79,000 compounds went through this panel and 15% of them were active in at least one assay; those are over-represented in the sample as a whole. Some structures have more than one record in an assay (separate samples or runs), and their calls can disagree. Calls of active or inactive are those of the source. Cut-off read from the data, not from the text of the source: active = growth inhibition above about 70%; inactive = the rest.

Legend:
[1] = NCI Yeast Anticancer Drug Screen. Data for the rad52 strain (AID 147);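 note: 0% = growth of vehicle-treated control cultures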; details: S. cerevisiae rad52 mutant growth inhibition, stronger effect = higher value
Procedure, shortened: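 Inhibition of yeast growth, referenced to vehicle controls, was the measured output for a strain with defective DNA damage repair.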

[2] = NCI Yeast Anticancer Drug Screen. Data for the wt1 strain (AID 149);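 note: 0% = growth of vehicle-treated wt1 cultures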; details: S. cerevisiae wt1 strain (SPY 50644) growth inhibition, stronger effect = higher value
Procedure, shortened: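 Using yeast strain wt1, compound-induced growth inhibition was determined against vehicle-treated cultures.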

[3] = NCI Yeast Anticancer Drug Screen. Data for the rad50EPP+ strain (AID 151);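 note: 0% = growth of vehicle-treated control cultures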; details: S. cerevisiae rad50 mutant strain, stronger effect = higher value
Procedure, shortened: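 Genetically defined yeast (rad50EPP+, DNA damage repair alteration) is grown with compound, and inhibition of growth is expressed relative to vehicle-treated controls.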

[4] = NCI Yeast Anticancer Drug Screen. Data for the mgt1 strain (AID 153); details: S. cerevisiae mgt1 mutant growth inhibition, stronger effect = higher value
Procedure, shortened: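 In the mgt1 strain, test compounds were added and growth inhibition was determined relative to vehicle-treated controls.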

[5] = NCI Yeast Anticancer Drug Screen. Data for the rad50 strain (AID 155);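 note: 0% = growth of vehicle-only cultures of the same strain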; details: S. cerevisiae rad50 strain growth inhibition, stronger effect = higher value
Procedure, shortened: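 Relative growth inhibition (compound vs vehicle) was measured in yeast with a defined repair-gene alteration.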

[6] = NCI Yeast Anticancer Drug Screen. Data for the mec2-1 strain (AID 157); details: S. cerevisiae mec2-1 strain, stronger effect = higher value
Procedure, shortened: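 Each compound was tested on mec2-1 yeast, a strain altered in DNA damage repair or cell cycle control. Growth inhibition is reported relative to vehicle.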

[7] = NCI Yeast Anticancer Drug Screen. Data for the sgs1 mgt1 strain (AID 161);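 note: 0% = growth of cultures given vehicle only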; details: S. cerevisiae sgs1 mgt1 strain, stronger effect = higher value
Procedure, shortened: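 Test agents were incubated with a DNA-repair-mutant yeast strain. Growth was then read and compared against vehicle-treated controls.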

[8] = NCI Yeast Anticancer Drug Screen. Data for the cln2 rad14 strain (AID 165);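 note: 0% = growth equal to vehicle treated cultures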; details: S. cerevisiae cln2 rad14 strain, stronger effect = higher value
Procedure, shortened: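 Test compounds were added to cln2 rad14 yeast cultures; inhibition of growth was then determined by comparison with vehicle treatment.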

[9] = NCI Yeast Anticancer Drug Screen. Data for the bub3 strain (AID 167); details: S. cerevisiae bub3 mutant strain, stronger effect = higher value
Procedure, shortened: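 Screening used yeast with an engineered genetic alteration affecting cell cycle control. Compound-exposed cultures were compared with vehicle cultures, and reduced growth was taken as inhibition.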

[10] = NCI Yeast Anticancer Drug Screen. Data for the wt2 strain (AID 169);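 note: 0% = growth of vehicle-treated yeast cultures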; details: S. cerevisiae wt2 strain growth inhibition, stronger effect = higher value
Procedure, shortened: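 The panel's yeast strains carry defined changes in DNA repair or cell cycle genes. Each strain is grown with compound, and growth loss is scored relative to vehicle.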

[11] = NCI Yeast Anticancer Drug Screen. Data for the mlh1 strain (AID 171);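 note: 0% = growth of vehicle-treated control cultures of the same strain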; details: S. cerevisiae mlh1 strain growth inhibition, stronger effect = higher value
Procedure, shortened: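 Inhibition values reflect reduced yeast growth in the presence of compound, referenced to vehicle controls, using a strain chosen for its alteration in DNA repair or cell cycle control.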

[12] = NCI Yeast Anticancer Drug Screen. Data for the sgs1 strain (AID 173);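 note: 0% = growth of vehicle-only control cultures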; details: S. cerevisiae sgs1 mutant, stronger effect = higher value
Procedure, shortened: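 Vehicle-treated cultures served as reference for growth inhibition of a yeast strain altered in DNA damage repair or cell cycle control after compound exposure.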

[13] = NCI Yeast Anticancer Drug Screen. Data for the mlh1 rad18 strain (AID 175); details: S. cerevisiae mlh1 rad18 strain growth inhibition, stronger effect = higher value
Procedure, shortened: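 Inhibition values reflect reduced growth of mutant yeast versus vehicle-treated controls following compound exposure; the mutations affect DNA damage repair.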

[14] = NCI Yeast Anticancer Drug Screen. Data for the rad18 strain (AID 177); details: S. cerevisiae rad18 mutant growth inhibition, stronger effect = higher value
Procedure, shortened: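 Steps: expose repair-mutant yeast to compound; measure growth; express as inhibition relative to vehicle control.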

[15] = NCI Yeast Anticancer Drug Screen. Data for the CLN2oe strain (AID 163);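 note: 0% = growth of vehicle-only control cultures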; details: S. cerevisiae CLN2oe strain, stronger effect = higher value
Procedure, shortened: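 First, the altered yeast strain was treated with each compound; second, its growth was measured; finally, inhibition was derived by comparison with vehicle controls.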

[16] = at 5.0 µM (retest, dose inferred, filed as 0.5)
[17] = at 50.0 µM (retest, dose inferred, filed as 5.0)

Measured: growth inhibition

C/C(=N\O)c1ccc2ccc3ccccc3c2c1
inactive: [1]; at 1.2 µM -2% | [1]; at 3.7 µM 11% | [1]; at 11.0 µM 49% | [2]; at 1.2 µM -4% | [2]; at 3.7 µM -5% | [2]; at 11.0 µM -9% | [2]; at 33.0 µM 7% | [3]; at 1.2 µM 12% | [3]; at 3.7 µM 35% | [4]; at 1.2 µM 1% | [4]; at 3.7 µM 0% | [4]; at 11.0 µM 2% | [4]; at 33.0 µM 37% | [5]; at 1.2 µM 4% | [5]; at 3.7 µM 12% | [5]; [16] -142% and 7% | [5]; at 11.0 µM 68% | [6]; at 1.2 µM 0% | [6]; at 3.7 µM 1% | [6]; [16] -43% and -1% | [6]; at 11.0 µM 15% | [6]; at 33.0 µM 30% | [6]; [17] -2% and 31% | [7]; [16] -60% and 0% | [7]; [17] 53% and 65% | [8]; [16] -49% and -8% | [8]; [17] 12% and 31% | [9]; at 1.2 µM 4% | [9]; at 3.7 µM 3% | [9]; [16] -50% and 1% | [9]; at 11.0 µM 29% | [10]; at 1.2 µM -1% | [10]; at 3.7 µM -1% | [10]; at 11.0 µM 0% | [10]; at 33.0 µM 35% | [11]; at 1.2 µM 3% | [11]; at 3.7 µM -3% | [11]; at 11.0 µM 7% | [11]; at 33.0 µM 61% | [12]; at 1.2 µM -2% | [12]; at 3.7 µM -3% | [12]; at 11.0 µM 33% | [13]; [16] -113% and 3% | [14]; at 1.2 µM 5% | [14]; at 3.7 µM 13% | [14]; at 11.0 µM 52%
active: [1]; at 33.0 µM 95% | [1]; at 100.0 µM 95% | [2]; at 100.0 µM 93% | [3]; at 11.0 µM 74% | [3]; at 33.0 µM 90% | [3]; at 100.0 µM 94% | [4]; at 100.0 µM 94% | [5]; at 33.0 µM 95% | [5]; at 50.0 µM 96.3% and 78.3% | [5]; at 100.0 µM 97% | [6]; at 100.0 µM 94% | [7]; at 50.0 µM 93.1% and 80.3% | [9]; at 33.0 µM 78% | [9]; [17] 72% | [9]; at 100.0 µM 94% | [10]; at 100.0 µM 92% | [11]; at 100.0 µM 90% | [12]; at 33.0 µM 80% | [12]; at 100.0 µM 95% | [13]; at 50.0 µM 96.2% and 82.8% | [14]; at 33.0 µM 92% | [14]; at 100.0 µM 94%
85% (active) and 65% (inactive): [5]; [17]
94.5% (active) and 56.8% (inactive): [9]; at 50.0 µM
77.6% (active) and 30.2% (inactive): [8]; at 50.0 µM
93.7% (active) and 7.85% (inactive): [6]; at 50.0 µM
75% (active) and 64% (inactive): [13]; [17]

CCNCC(=O)O[C@]1(CC)C(=O)OCc2c1cc1n(c2=O)Cc2cc3ccccc3nc2-1
active: [5]; [16] 72% | [5]; [17] 90% | [5]; at 50.0 µM 86% | [6]; [17] 73% | [6]; at 50.0 µM 76% | [10]; at 100.0 µM 76%
inactive: [1]; at 1.2 µM 38% | [1]; at 3.7 µM 28% | [1]; at 11.0 µM 20% | [1]; at 33.0 µM 19% | [1]; at 100.0 µM 16% | [2]; at 1.2 µM 19% | [2]; at 3.7 µM 12% | [2]; at 11.0 µM 13% | [2]; at 33.0 µM 2% | [2]; at 100.0 µM 4% | [3]; at 1.2 µM 35% | [3]; at 3.7 µM 25% | [3]; at 11.0 µM 9% | [3]; at 33.0 µM 2% | [3]; at 100.0 µM -11% | [5]; at 1.2 µM 22% | [5]; at 3.7 µM 15% | [5]; at 11.0 µM 17% | [5]; at 33.0 µM 10% | [5]; at 100.0 µM -6% | [6]; at 1.2 µM 35% | [6]; at 3.7 µM 19% | [6]; [16] 4% | [6]; at 11.0 µM 19% | [6]; at 33.0 µM 6% | [6]; at 100.0 µM 6% | [7]; [16] 31% | [7]; [17] 60% | [7]; at 50.0 µM 57.5% | [15]; at 1.2 µM 33% | [15]; at 3.7 µM 30% | [15]; at 11.0 µM 32% | [15]; at 33.0 µM 22% | [15]; at 100.0 µM 18% | [8]; [16] 15% | [8]; [17] 31% | [8]; at 50.0 µM 25.6% | [9]; at 1.2 µM 28% | [9]; at 3.7 µM 1% | [9]; [16] 7% | [9]; at 11.0 µM 14% | [9]; at 33.0 µM -2% | [9]; [17] 39% | [9]; at 50.0 µM 40.8% | [9]; at 100.0 µM -6% | [10]; at 1.2 µM -29% | [10]; at 3.7 µM -32% | [10]; at 11.0 µM -19% | [10]; at 33.0 µM 25% | [11]; at 1.2 µM 13% | [11]; at 3.7 µM 6% | [11]; at 11.0 µM -2% | [11]; at 33.0 µM -13% | [11]; at 100.0 µM -21% | [12]; at 1.2 µM 9% | [12]; at 3.7 µM 15% | [12]; at 11.0 µM 13% | [12]; at 33.0 µM 5% | [12]; at 100.0 µM -21% | [13]; [16] 16% | [13]; [17] 47% | [13]; at 50.0 µM 47.4% | [14]; at 1.2 µM 25% | [14]; at 3.7 µM 27% | [14]; at 11.0 µM 21% | [14]; at 33.0 µM 22% | [14]; at 100.0 µM 13%
